Source: PubChem
Most compounds without a hit are left out; they make up all but 2.4% or so of the library.
NSD2 inh = blocks human histone methyltransferase NSD2 | NSD2 peptide methylation, AlphaScreen, 120 min | 310,000 tested, 0.54% active | O96028 | inhibition, % at 12.5 µM
INS-1E GSIS act = primary screen for activators of insulin secretion dependent on glucose, INS-1E cells, GLuc reporter luminescence | INS-1E GLuc reporter insulin secretion, 2-3 h | activation, % at 16.6 µM | 370,000 tested, 0.61% active | AID 743287;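 active = lowest replicate activation of at least 40%, so every replicate reaches that level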
MITF TRPM1 HTS = activators of MITF-driven TRPM1 promoter activity in SK-MEL-5 cells. SK-MEL-5 TRPM1-promoter luciferase, 24 h; % of positive control, neutral wells = 0. activation, % at 12.5 µM. 300,000 tested, 0.75% active;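 active = mean activation of at least 80% with every replicate also reaching 80%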
miR122 inh = inhibitors of miR-122 in Huh7 cells; Huh7 miR-122 Renilla luciferase sensor, 48 h; neutral wells = 0, positive control = 100; activation (reporter increase), % at 12.5 µM; 340,000 tested, 0.3% active; AID 602342;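 active = mean replicate activation score at least 90 and every replicate individually at or above 90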;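 also: higher luciferase means less miR-122 activity so hits act as miR-122 inhibitors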
Dyrk1A ADPGlo = inhibitors of rat Dyrk1A kinase | Q63470 | ADP-Glo luminescence, NFATc1 peptide | inhibition, % at 12.5 µM | 310,000 tested, 0.43% active
Wnt bcat act = Wnt/beta-catenin pathway activation; 300,000 tested, 1.2% active; activation, % at 9.35 µM; AID 743398; Wnt/beta-catenin reporter cell assay, activator, plate reader; in the data active = activation above about 30%, passing the limit was not always enough
Of the large screens only hits and unclear results are named; the others gave an inactive call. Rule as the data show it, unless noted: active = inhibition above about 50%; inactive = the rest.

CNS(=O)(=O)c1cccc(C(=O)OCc2cc(=O)oc3c(C)c(O)ccc23)c1	none
Cc1nnc(SCC(=O)Nc2cc(Cl)ccc2Cl)n1CC1CCCO1 (centres undefined)	INS-1E GSIS act 73
Cn1c(=O)oc2cc(S(=O)(=O)Nc3cccc(C(=O)O)c3)ccc21	none (no result: INS-1E GSIS act, Wnt bcat act)
Cc1ccccc1-c1ccc([C@H]2[C@H](CO)N3C(=O)CN(C(=O)NC4CCCC4)C[C@@H]23)cc1	none (no result: NSD2 inh, MITF TRPM1 HTS, miR122 inh, Dyrk1A ADPGlo, Wnt bcat act)
C[C@@H]1CN([C@H](C)CO)C(=O)c2cc(NS(=O)(=O)c3ccc(F)cc3)ccc2O[C@@H](C)CCCCO[C@@H]1CN(C)S(=O)(=O)c1cn(C)cn1	none (no result: NSD2 inh, MITF TRPM1 HTS, Dyrk1A ADPGlo, Wnt bcat act)
COc1ccc(NC(=O)c2csc3c2CCCCC3)c(OC)c1	none (no result: miR122 inh)
OC(c1ccc(Cl)c(F)c1)c1ncc(-c2ccccc2F)[nH]1 (centres undefined)	miR122 inh inconclusive (no result: MITF TRPM1 HTS, Dyrk1A ADPGlo)
Cc1ccc(NCc2nc3ccccc3n2C)cc1	none (no result: INS-1E GSIS act, MITF TRPM1 HTS, Wnt bcat act)
Cc1nn(Cc2ccccc2Cl)c(Cl)c1C(=O)NCCc1ccccc1	Wnt bcat act 47.1
C/C(N)=C(/C#N)C(=O)COC(=O)c1ccncc1	none (no result: INS-1E GSIS act, MITF TRPM1 HTS)
CC(C)[C@@H]1CC[C@@H](C)C[C@H]1OC[B-](F)(F)F	INS-1E GSIS act 69.4 (no result: NSD2 inh, MITF TRPM1 HTS, miR122 inh, Dyrk1A ADPGlo)
Cc1ccc(-c2nc3ccccc3o2)cc1NC(=S)NC(=O)/C=C/c1ccco1	none (no result: INS-1E GSIS act)
CC(=O)Nc1ccc2c(c1Br)Cc1ccccc1-2	Wnt bcat act 46.2
COC(=O)C1=C(C)N(Cc2ccc(C(F)(F)F)cc2)C(=NCc2ccccc2C(F)(F)F)NC1c1ccc(C(F)(F)F)cc1 (centres undefined)	none (no result: NSD2 inh, INS-1E GSIS act, MITF TRPM1 HTS, miR122 inh, Dyrk1A ADPGlo)
CCn1c(CCNC(=O)c2ccc(OC)cc2)nnc1SCC(=O)Nc1ccccc1F	miR122 inh 120
COc1ccccc1S(=O)(=O)N[C@H]1CC[C@@H](CCNC(=O)C2CC2)O[C@@H]1CO	none (no result: NSD2 inh, MITF TRPM1 HTS, miR122 inh, Dyrk1A ADPGlo, Wnt bcat act)
COc1ccc(OC)c(-c2nnc3n2N=C(c2ccc(OC)c(OC)c2)CS3)c1	INS-1E GSIS act 80.4 (no result: NSD2 inh, miR122 inh)
COc1ccc(C(=Cc2ccccc2[N+](=O)[O-])C(=O)O)cc1	Wnt bcat act 49
CCOc1cc(-n2cnnn2)c(OCC)cc1NC(=O)c1cnccn1	none (no result: INS-1E GSIS act, miR122 inh, Dyrk1A ADPGlo, Wnt bcat act)
O=C(Nc1cccc(Br)c1)c1cc2ccccc2o1	none (no result: miR122 inh, Dyrk1A ADPGlo)
O=C(C[C@H]1C[C@H]2c3cc(NC(=O)C4CCOCC4)ccc3O[C@H]2[C@@H](CO)O1)NCc1cc(F)ccc1F	none (no result: NSD2 inh, MITF TRPM1 HTS, Dyrk1A ADPGlo, Wnt bcat act)
N#CC1=C(N)Oc2nc(-c3ccccc3)[nH]c2C1c1cccnc1 (centres undefined)	INS-1E GSIS act 47.7 (no result: Wnt bcat act)
Cc1ccc(-c2ccc(CCC(=O)O)n2NC(=O)c2ccc([N+](=O)[O-])cc2)cc1	Wnt bcat act 54
O=C(C[C@@H]1C[C@H]2c3cc(NS(=O)(=O)c4ccc(F)cc4)ccc3O[C@H]2[C@@H](CO)O1)NCc1cccnc1	none (no result: NSD2 inh, MITF TRPM1 HTS, Dyrk1A ADPGlo, Wnt bcat act)
CN(Cc1ccccc1)c1nc2c(c(=O)[nH]c(=O)n2C)n1Cc1ccccc1F	none
CC(=O)Nc1ccc(Nc2nnc(-c3ccc(C)c(S(N)(=O)=O)c3)c3ccccc23)cc1	none (no result: miR122 inh)
Cc1cccc(NC(=O)c2cc3ccccc3o2)c1	Wnt bcat act 41.6
COc1ccc([C@@H]2CC(=O)c3c(O)cc(O)cc3O2)cc1O	Wnt bcat act 40 (no result: NSD2 inh, INS-1E GSIS act)
O=C(NCc1ccccn1)Nc1cccc(Cl)c1	MITF TRPM1 HTS 136, Wnt bcat act 38
CCC(=O)NC[C@@H]1[C@@H](c2ccc(-c3cccc(F)c3)cc2)[C@H](CO)N1C(=O)CC	none (no result: NSD2 inh, MITF TRPM1 HTS, Dyrk1A ADPGlo, Wnt bcat act)
COc1ccc(CN(C)C[C@H]2Oc3ccc(NS(=O)(=O)c4ccc(C)cc4)cc3C(=O)N([C@@H](C)CO)C[C@@H]2C)cc1	none (no result: NSD2 inh, MITF TRPM1 HTS, Dyrk1A ADPGlo, Wnt bcat act)
Cc1ccc(S(=O)(=O)c2ccc([N+](=O)[O-])cn2)cc1	INS-1E GSIS act 45 (no result: NSD2 inh)
CC(C)NC(=O)N(C)C[C@H]1Oc2ccc(NC(=O)Nc3ccccc3)cc2C(=O)N([C@H](C)CO)C[C@@H]1C	Wnt bcat act 36 (no result: NSD2 inh)
C[C@H](CO)N1C[C@H](C)[C@@H](CN(C)C(=O)Nc2cccc3ccccc23)Oc2c(NC(=O)c3ccncc3)cccc2C1=O	none (no result: NSD2 inh, MITF TRPM1 HTS, Dyrk1A ADPGlo, Wnt bcat act)
CN1C(=O)c2cc(NC(=O)C3CCCC3)ccc2OC[C@H]2O[C@@H](CC(=O)NCCc3ccncc3)CC[C@@H]21	none (no result: NSD2 inh, MITF TRPM1 HTS, miR122 inh, Dyrk1A ADPGlo, Wnt bcat act)
Cc1cccc(NC(=O)c2ccc(OCc3c(C)noc3C)cc2)c1C	INS-1E GSIS act 137
CN(Cc1ccccc1)c1nc2c(c(=O)[nH]c(=O)n2C)n1Cc1ccccc1	INS-1E GSIS act 70 (no result: MITF TRPM1 HTS, Wnt bcat act)
O=C(NC(=S)NCCO)c1sc2ccccc2c1Cl	Wnt bcat act 42 (no result: NSD2 inh)
N/C(=N\OC(=O)c1ccc(Cl)cc1Cl)c1ccccc1	none (no result: miR122 inh, Wnt bcat act)
COc1ccc(OCc2nnc3n2N=C(c2ccc(OC)cc2)CS3)cc1	INS-1E GSIS act 44.7 (no result: NSD2 inh, MITF TRPM1 HTS)
